Results published in ChEMBL document CHEMBL4513146, “CO-ADD screening of Karazin Kharkiv National University (Ukraine) compounds”.
Potency and affinity values are given separately.

Tests used:
Staphylococcus aureus = settings: Concentration 32 ug.mL-1;; ASSAY_TEST Inhibition of Bacterial Growth; detection method Absorption (OD600); MEDIA CAMHB; plate type 384well; NBS; CORNING #3640; time 18 hr
Escherichia coli = settings: Concentration 32 ug.mL-1;; ASSAY_TEST Inhibition of Bacterial Growth; detection method Absorption (OD600); MEDIA CAMHB; plate type 384well; NBS; CORNING #3640; time 18 hr

Structure (SMILES)	Inhibition (Staphylococcus aureus) [%]	Inhibition (Escherichia coli) [%]
Cc1ccc(NC(=O)Cn2nc3ccc(SC(C)(C)C)nn3c2=O)cc1Cl	3.27	-0.69
CCOc1ccc(NC(=O)CSc2nnc3c(=O)n(-c4ccc(OCC)cc4)ccn23)cc1	16.17	-1.04
Cc1ccc(S(=O)(=O)Nc2ccc3nnc(-c4ccccc4)n3n2)cc1C	8.79	-2.69
Cc1ccc(F)cc1NC(=O)CSc1nc2ccccc2n2c(C(C)C)nnc12	9.29	-3.01
Cc1cccc(Oc2nccn3c(=O)n(CC(=O)Nc4ccccc4C(F)(F)F)nc23)c1C	14.33	3.1
CSc1ccc(CNC(=O)Cn2nc3c(N4CCN(c5ccccc5)CC4)nccn3c2=O)cc1	15.59	0.69
CCN(CCCNC(=O)CCc1nnc2ccc(-c3ccc(C)c(C)c3)nn12)c1ccccc1	-5.09	-5.52
CCOc1ccccc1NC(=O)Cn1nc2c(Oc3ccccc3)nccn2c1=O	5.93	-3.4
CCC(Sc1nnc2c(=O)n(-c3cccc(OC)c3)ccn12)C(=O)Nc1cc(OC)cc(OC)c1 (stereo not drawn)	13.02	-6.26
CCc1cccc(C)c1NC(=O)Cn1nc2ccc(SCc3ccc(Cl)cc3)nn2c1=O	-4.43	-10.21
Cc1cccc(CSc2nnc3c(=O)n(-c4ccc(Br)cc4)ccn23)c1	20.89	1.19
CCOc1ccc(-n2ccn3c(SCC(=O)c4cc(C)c(C)cc4C)nnc3c2=O)cc1	7.6	-6.02
CC(C)c1nnc2c(SCC(=O)N3CCN(c4ccc(F)cc4)CC3)nc3ccccc3n12	10.21	-1.94
CCc1nnc2c(S(=O)(=O)N(Cc3cc(F)cc(F)c3)c3ccccc3)cccn12	7.38	-4.8
COc1ccc(NC(=O)Cn2nc3c(Oc4cccc(F)c4)nccn3c2=O)cc1	-3.6	-10.71
CSc1cccc(NC(=O)Cn2nc3c(Sc4ccc(C)cc4C)nccn3c2=O)c1	-13.41	-16.34
COc1ccc(NC(=O)Cn2nc3ccc(SC4CCCCC4)nn3c2=O)cc1OC	3.6	-2.79
CC(=O)c1cccc(NC(=O)CSc2nc3ccccc3n3c(C)nnc23)c1	-0.38	-4.41
COc1ccccc1N1CCN(C(=O)Cn2nc3c(Sc4cccc(C)c4)nccn3c2=O)CC1	5.8	-4.78
COc1cccc(-n2ccn3c(SCc4cc(C)ccc4C)nnc3c2=O)c1	11.56	-0.49
Cc1cc(C)cc(NC(=O)Cn2nc3c4cc(-c5ccc(Cl)cc5)nn4ccn3c2=O)c1	2.02	6.23
CCc1ccc(N(Cc2ccc(C)cc2)S(=O)(=O)c2cccn3cnnc23)cc1	18.47	2.14
Cc1ccc(CN(c2ccc(F)cc2)S(=O)(=O)c2ccc3nnc(C)n3c2)cc1	-8.78	-18.59
CC(C)CCn1c(=O)c2sccc2n2c(=O)n(CC(=O)N(C)c3ccccc3)nc12	-2.05	-10.35
CCc1nnc2ccc(S(=O)(=O)N(Cc3ccc(OC)cc3)c3cccc(F)c3)cn12	-1.45	-12.26

Structure (SMILES)	Inhibition (Staphylococcus aureus) [%]	Inhibition (Escherichia coli) [%]
O=S(=O)(c1ccc2nncn2c1)N(Cc1ccccc1F)c1ccc2c(c1)OCO2	12.13	-4.11
CCc1ccccc1Sc1nccn2c(=O)n(CC(=O)Nc3cc(Cl)c(OC)cc3OC)nc12	-16.84	-7.56
COc1ccc(-n2ccn3c(-c4cccc([N+](=O)[O-])c4)nnc3c2=O)cc1	3.65	-6.72
Cc1cc2nn(CC(=O)Nc3ccc(F)cc3Cl)c(=O)n2c(Nc2ccccc2C)n1	-3.09	-11.67
CCCc1nnc2c(=O)n(CC(=O)N3CCCc4ccccc43)c3ccccc3n12	2.88	-3.24
O=c1c2sccc2n2c(=O)n(Cc3ccc(Br)cc3)nc2n1CCc1ccccc1	-9.4	-11.48
CCCc1nnc2c(=O)n(CC(=O)Nc3ccc(C(C)=O)cc3)c3ccccc3n12	1.62	1.52
O=C(CSc1nnc2c(=O)n(-c3ccccc3)ccn12)Nc1ccccc1F	8.41	1.53
COc1ccc(NC(=O)Cn2nc3c(N4CCCC4)nccn3c2=O)cc1Cl	12.62	-0.96
CC(C)(C)Sc1ccc2nn(CC(=O)Nc3ccc(Cl)cc3)c(=O)n2n1	3.13	0.89
CCCc1nnc2c(=O)n(CC(=O)Nc3cccc(Br)c3)c3ccccc3n12	8.23	-5.6
COc1cccc(-n2ccn3c(SCc4ccc(C)cc4)nnc3c2=O)c1	8.11	-4.39
O=C(CSc1nnc2c(=O)n(-c3ccccc3)ccn12)c1c[nH]c2ccccc12	16.15	-0.51
COc1ccc(CNC(=O)CCc2nnc3ccc(-c4ccccc4)nn23)cc1OC	1.5	-2.82
O=c1c2sccc2n2c(=O)n(Cc3cccc(Cl)c3)nc2n1CCc1ccccc1	10.13	1.01
COc1cccc(CNC(=O)CSc2nnc3c(=O)n(-c4ccccc4)ccn23)c1OC	2.64	-7.08
CCCCN(C)c1ccc2nnc(CCc3nc(-c4cc(OC)cc(OC)c4)no3)n2n1	-6.16	-4.97
O=C(CSc1nnc2c(=O)n(-c3ccc(Br)cc3)ccn12)Nc1ccc(F)cc1	9.36	-1.5
COc1ccc(NC(=O)Cn2nc3c(Sc4ccccc4)nccn3c2=O)c(OC)c1	-11.13	-9.08
COc1cccc(-n2ccn3c(SCC(=O)Nc4ccc5c(c4)OCCO5)nnc3c2=O)c1	11.59	-2.35
Cc1c(Cl)cccc1NC(=O)CSc1nc2ccccc2n2c(C)nnc12	7.92	3.58
Cc1nnc2c(SCC(=O)Nc3ccc(Br)cc3F)nc3ccccc3n12	1.94	-10.05
Cn1c(=O)c2sccc2n2c(=O)n(Cc3cccc(Br)c3)nc12	14.17	0.53
Cc1ccc(NC(=O)Cn2nc3c(Sc4cccc(F)c4)nccn3c2=O)cc1F	12.19	1.14
